According to PubChem BioAssay (Tox21):
Results filed as inconclusive are left out. Calls of active or inactive are those of the source. Unless noted, the call rests on the fitted dose curve; in most records, active means well fitted curve in the direction sought with a large enough effect in the repeat runs; inconclusive means weak or mixed curves; inactive means no such curve, though single readings can be large; an effect the other way counts as inactive or inconclusive.

Tests used:
[1] = qHTS assay to identify small molecule antagonists of the glucocorticoid receptor (GR) signaling pathway - cell viability counter screen (AID 720693); further: nearly all actives have a fitted effect of over 55% in size
[2] = qHTS assay for identifying genotoxic compounds that show differential cytotoxicity against isogenic chicken DT40 cell lines with known DNA damage response pathways - Rad54/Ku70 mutant cell line (AID 743015); further: nearly all actives have a fitted effect of over 60% in size
[3] = qHTS assay to identify small molecule antagonists of the androgen receptor (AR) signaling pathway using the MDA cell line - cell viability counter screen (AID 743041; further: nearly all actives have a fitted effect of over 45% in size)
Method in brief: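 Cells were plated at 3,000 per well and left 5 h. Compounds in DMSO were then pinned in, followed by R1881. After 16 h at 37C, CellTiter-Fluor fluorescence gave viability.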

[4] = target: Estrogen receptor (Homo sapiens) (UniProt P03372); assay: qHTS assay to identify small molecule antagonists of the estrogen receptor alpha (ER-alpha) signaling pathway (AID 743069; active means well fitted curve in the direction sought with a large enough effect in the signal ratio in the repeat runs, not every such curve was filed as active; the % refers to the signal ratio)
Chain of Estrogen receptor (Homo sapiens) (P03372 whole entry, looked up): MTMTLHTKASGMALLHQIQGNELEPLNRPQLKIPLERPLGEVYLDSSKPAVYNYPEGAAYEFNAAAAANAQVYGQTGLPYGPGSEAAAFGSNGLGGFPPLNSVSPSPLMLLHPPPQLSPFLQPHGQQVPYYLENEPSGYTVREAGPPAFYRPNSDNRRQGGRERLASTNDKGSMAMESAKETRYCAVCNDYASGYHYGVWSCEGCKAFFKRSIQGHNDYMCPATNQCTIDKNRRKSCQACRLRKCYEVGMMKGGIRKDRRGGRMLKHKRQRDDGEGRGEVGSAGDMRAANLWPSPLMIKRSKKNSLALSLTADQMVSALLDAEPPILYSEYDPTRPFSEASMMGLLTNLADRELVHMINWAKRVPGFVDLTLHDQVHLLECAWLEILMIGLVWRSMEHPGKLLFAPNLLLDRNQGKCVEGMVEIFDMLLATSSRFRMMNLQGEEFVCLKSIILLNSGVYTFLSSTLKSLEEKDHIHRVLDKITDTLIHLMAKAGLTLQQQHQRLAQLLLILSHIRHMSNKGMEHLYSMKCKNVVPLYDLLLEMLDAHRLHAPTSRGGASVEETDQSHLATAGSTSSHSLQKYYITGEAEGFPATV
Method in brief: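 ER-alpha-UAS-bla GripTite HEK293 line; 2% charcoal-stripped FBS overnight; plated, 4 hr 37C/5% CO2; cpd in DMSO + 17beta-estradiol, 18 hr 37C; LiveBLAzer B/G FRET substrate 2 hr RT; fluorescence intensity.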

[5] = qHTS assay to identify small molecule antagonists of the estrogen receptor alpha (ER-alpha) signaling pathway - cell viability counter screen (AID 743074; calls by dose curve;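 further: HEK293 cells carrying ER-alpha-UAS-bla reporter stimulated with 17beta-estradiol; nearly all actives have a fitted effect of over 45% in size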)
[6] = target: Estrogen receptor (Homo sapiens) (UniProt P03372); assay: qHTS assay to identify small molecule agonists of the estrogen receptor alpha (ER-alpha) signaling pathway (AID 743075; calls by dose curve;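 further: HEK293 GripTite cells with ER-alpha and UAS-driven beta-lactamase reporter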)
[7] = target: Estrogen receptor (Homo sapiens) (UniProt P03372); assay: qHTS assay to identify small molecule agonists of the estrogen receptor alpha (ER-alpha) signaling pathway using the BG1 cell line (AID 743079); further: nearly all actives have a fitted effect of over 20% in size
[8] = qHTS assay to identify small molecule antagonists of the estrogen receptor alpha (ER-alpha) signaling pathway using the BG1 cell line (AID 743080; calls by dose curve; further: series mostly up to about 70 µM; nearly all actives have a fitted effect of over 25% in size)
Method in brief: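 Antagonist mode: compounds in DMSO were pinned onto BG1-Luc-4E2 cells alongside 17beta-estradiol agonist, incubated 21.5 h, and ERE-driven luciferase measured with ONE-Glo. Cytotoxicity was multiplexed using CellTiter-Fluor fluorescence.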

[9] = qHTS assay to identify small molecule antagonists of the estrogen receptor alpha (ER-alpha) signaling pathway using the BG1 cell line - cell viability counter screen (AID 743081);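 further: compound given together with 17beta-estradiol as the ER stimulus; series mostly up to about 70 µM; nearly all actives have a fitted effect of over 45% in size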
Aromatase (Homo sapiens) = Aromatase (Homo sapiens) (UniProt P11511); assay: qHTS assay to identify aromatase inhibitors (AID 743083); further: series mostly up to about 70 µM; nearly all actives have a fitted effect of over 55% in size
Chain of Aromatase (Homo sapiens) (P11511 whole entry, looked up): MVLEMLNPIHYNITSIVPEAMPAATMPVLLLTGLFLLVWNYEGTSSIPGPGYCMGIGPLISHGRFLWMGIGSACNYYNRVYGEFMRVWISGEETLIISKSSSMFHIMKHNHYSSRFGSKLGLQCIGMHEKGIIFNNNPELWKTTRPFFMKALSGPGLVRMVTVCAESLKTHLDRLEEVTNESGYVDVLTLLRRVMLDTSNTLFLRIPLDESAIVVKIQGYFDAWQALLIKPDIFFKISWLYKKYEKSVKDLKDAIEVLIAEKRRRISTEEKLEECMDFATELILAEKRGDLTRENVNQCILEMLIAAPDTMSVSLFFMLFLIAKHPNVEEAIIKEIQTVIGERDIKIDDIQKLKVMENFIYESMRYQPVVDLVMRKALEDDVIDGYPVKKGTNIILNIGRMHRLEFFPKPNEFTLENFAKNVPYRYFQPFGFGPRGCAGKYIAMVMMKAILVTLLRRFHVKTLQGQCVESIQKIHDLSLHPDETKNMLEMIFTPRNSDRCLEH

[10] = qHTS assay to identify small molecule antagonists of the androgen receptor (AR) signaling pathway - cell viability counter screen (AID 743033; further: nearly all actives have a fitted effect of over 45% in size)
[11] = qHTS assay to identify small molecule antagonists of the thyroid receptor (TR) signaling pathway - cell viability counter screen (AID 743064); further: nearly all actives have a fitted effect of over 50% in size
Method in brief: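 GH3.TRE-Luc cells, 4 h pre-plating; cpd + T3 1 nM final; 37 °C 23.5 h; CellTiter-Fluor 30 min; fluorescence read.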

[12] = qHTS assay to identify small molecule antagonists of the thyroid receptor (TR) signaling pathway (AID 743065); further: series mostly up to about 70 µM; nearly all actives have a fitted effect of over 55% in size
Method in brief: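 Antagonism measured as loss of luciferase signal in GH3 cells stably carrying a TRE-luciferase reporter, co-treated with compound and T3 (1 nM final) for 23.5 h at 37 C. Viability was read in the same well by CellTiter-Fluor.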

[13] = test system: thyroid hormone receptor (rat, GH3 cells); assay: qHTS assay to identify small molecule agonists of the thyroid receptor (TR) signaling pathway (AID 743066; calls by dose curve)
[14] = qHTS assay for identifying genotoxic compounds that show differential cytotoxicity against isogenic chicken DT40 cell lines with known DNA damage response pathways - wild type cell line (AID 743012); further: nearly all actives have a fitted effect of over 60% in size
Method in brief: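 Wild type DT40, 300 cells/well, ~0.5 h settle at 37 C/5% CO2; compounds in DMSO added by pintool; 40 h at 37 C/5% CO2; CellTiter-Glo, 30 min RT; luminescence.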

[15] = qHTS assay for identifying genotoxic compounds that show differential cytotoxicity against isogenic chicken DT40 cell lines with known DNA damage response pathways - Rev3 mutant cell line (AID 743014); further: nearly all actives have a fitted effect of over 55% in size
[16] = target: Androgen receptor (Homo sapiens) (UniProt P10275); assay: qHTS assay to identify small molecule agonists of the androgen receptor (AR) signaling pathway using the MDA cell line (AID 743040; further: nearly all actives have a fitted effect of over 20% in size)
Chain of Androgen receptor (Homo sapiens) (P10275 whole entry, looked up): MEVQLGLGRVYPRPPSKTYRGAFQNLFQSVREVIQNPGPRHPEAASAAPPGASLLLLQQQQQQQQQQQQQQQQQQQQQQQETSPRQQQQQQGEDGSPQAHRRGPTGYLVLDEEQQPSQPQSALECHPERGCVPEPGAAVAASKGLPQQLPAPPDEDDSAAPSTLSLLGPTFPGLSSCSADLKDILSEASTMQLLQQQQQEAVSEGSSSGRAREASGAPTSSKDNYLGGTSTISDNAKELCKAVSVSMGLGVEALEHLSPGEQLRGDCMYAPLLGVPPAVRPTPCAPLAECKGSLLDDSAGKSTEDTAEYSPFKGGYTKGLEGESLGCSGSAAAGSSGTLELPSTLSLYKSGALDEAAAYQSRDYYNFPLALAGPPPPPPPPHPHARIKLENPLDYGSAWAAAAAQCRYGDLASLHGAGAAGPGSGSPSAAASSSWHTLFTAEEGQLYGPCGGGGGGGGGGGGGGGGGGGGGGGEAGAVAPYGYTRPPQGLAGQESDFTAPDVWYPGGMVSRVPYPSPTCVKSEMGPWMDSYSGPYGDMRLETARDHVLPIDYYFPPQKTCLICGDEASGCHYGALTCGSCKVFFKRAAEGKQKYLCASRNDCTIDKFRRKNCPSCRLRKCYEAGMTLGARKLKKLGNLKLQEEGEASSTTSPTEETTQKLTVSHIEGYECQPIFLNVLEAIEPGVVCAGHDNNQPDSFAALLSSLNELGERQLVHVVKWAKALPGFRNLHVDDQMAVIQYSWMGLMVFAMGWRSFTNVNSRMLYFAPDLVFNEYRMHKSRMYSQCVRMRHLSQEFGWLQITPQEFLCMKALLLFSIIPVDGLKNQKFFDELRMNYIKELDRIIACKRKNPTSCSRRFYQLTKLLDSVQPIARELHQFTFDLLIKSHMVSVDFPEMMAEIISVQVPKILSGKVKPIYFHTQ
Method in brief: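 Cells plated, 5 h at 37C/0% CO2; compound or DMSO pinned; 16 h at 37C; ONE-Glo added; luminescence measured after 30 min at room temperature. Reporter line: MDA-kb2 with MMTV-luciferase responsive to AR and GR.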

[17] = target: Androgen receptor (Homo sapiens) (UniProt P10275); assay: qHTS assay to identify small molecule antagonists of the androgen receptor (AR) signaling pathway using the MDA cell line (AID 743042; further: nearly all actives have a fitted effect of over 55% in size)
Method in brief: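 Antagonist mode: compounds plus R1881 agonist added to MDA-kb2 AR-luc cells, incubated 16 h at 37C. Luciferase reporter luminescence quantified, with multiplexed CellTiter-Fluor readout for cell viability.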

[18] = target: Androgen receptor (Homo sapiens) (UniProt P10275); assay: qHTS assay to identify small molecule antagonists of the androgen receptor (AR) signaling pathway (AID 743035; active means well fitted inhibition curve with a large enough effect in the signal ratio in the repeat runs, not every such curve was filed as active; the % refers to the signal ratio)
Method in brief: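 Fluorescence from a beta-lactamase FRET substrate (LiveBLAzer B/G, 2 h, room temperature) measured inhibition of R1881-stimulated signaling in GeneBLAzer AR-UAS-bla HEK293 cells exposed to compound for 16 h at 37C.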

[19] = target: Androgen receptor (Homo sapiens) (UniProt P10275); assay: qHTS assay to identify small molecule agonists of the androgen receptor (AR) signaling pathway (AID 743036; active means well fitted activation curve with a large enough effect in the signal ratio in the repeat runs, with a control signal flat, not every such curve was filed as active; the % refers to the signal ratio)
Method in brief: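 AR-bla HEK293 cells, 2,000/well; 4 h preincubation 37C/5% CO2; compound (DMSO) 16 h at 37C; LiveBLAzer B/G FRET substrate 2 h RT; fluorescence intensity read-out.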

Measured: Potency

Cc1ccccc1C
inactive: [1] | [2] | [3] | [4] | [5] | [6] | [7] | [8] | [9] | Aromatase (Homo sapiens)

O=c1cc(O)c(Cl)c[nH]1
inactive: [1] | [2] | [10] | [3] | [11] | [5] | [9] | Aromatase (Homo sapiens)

O=C(O)c1c(Cl)ccc(Cl)c1Cl
not listed: [10] | [13] | [14] | [15] | [16] | [17] | [18] | [19]
inactive: all other assays above

Nc1ccc(/C=C/c2ccc(N)cc2S(=O)(=O)O)c(S(=O)(=O)O)c1
not listed: [2] | [12] | [14] | [15] | [16] | [17] | [18] | [19]
inactive: all other assays above

C=C(C)[C@@H]1CC[C@@H](C)C[C@@H]1O
inactive: [14] | [15] | [2] | [10] | [3] | [11] | [5] | [9] | Aromatase (Homo sapiens)

O=c1[nH]c(=O)c2ccccc2o1
inactive: [1] | [2] | [16] | [3] | [17] | [11] | [12] | [13] | [5] | [9] | Aromatase (Homo sapiens)

O=P(O)(O)OCC(O)CO (stereo unspecified)
not listed: [1] | [5] | [11] | [16] | [17] | [18] | [19]
inactive: all other assays above

COC(/C=C(\C)CCC=C(C)C)OC
not listed: [1] | [3] | [14] | [16] | [17] | [18] | [19]
inactive: all other assays above

CN[C@@H]1[C@@H](O)[C@@H](O[C@@H]2[C@H](O)[C@H](O[C@H]3OC(CN)=CC[C@H]3N)[C@@H](N)C[C@H]2N)OCC1(C)O (stereo partly specified)
inactive: [14] | [2] | [10] | [3] | [12] | [13] | [5] | [9] | Aromatase (Homo sapiens)

NCCc1ccn[nH]1
not listed: [1] | [11] | [12] | [13] | [14]
inactive: all other assays above

CC(C)CCO
not listed: [1] | [14] | [15] | [16] | [17] | [18] | [19]
inactive: all other assays above

CCCCCC1Nc2cc(C(F)(F)F)c(S(N)(=O)=O)cc2S(=O)(=O)N1 (stereo unspecified)
not listed: [1] | [14] | [15] | [16] | [17] | [18] | [19]
inactive: all other assays above

CC(C)CCCC(C)CC=O (stereo unspecified)
not listed: [1] | [10] | [16] | [17] | [18] | [19]
inactive: all other assays above

Nc1ccc(S(=O)(=O)NC(=O)c2ccccc2)cc1
not listed: [1] | [15] | [16] | [17] | [18] | [19]
inactive: all other assays above
